Measurements reported in PubChem BioAssay AID602144 (Vanderbilt Specialized Chemistry Center, 2011).
“And” between values parts separate entries of the source, which are not always exact repeats. Identical values can stand only once. The source made the active and inactive calls. No stated cut-off is given here; in the data, active means remaining activity below about 50%; inactive means the rest.

Target: Phospholipase D1 (Homo sapiens) (UniProt Q13393)
Assay: PLD1 inhibitors in cells, Calu-1 cells, single concentration (AID 602144);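 further: tested at 200 nM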
Settings: cellular PLD1 activity, hits give low values

Chain of Phospholipase D1 (Homo sapiens) (Q13393 whole entry, looked up): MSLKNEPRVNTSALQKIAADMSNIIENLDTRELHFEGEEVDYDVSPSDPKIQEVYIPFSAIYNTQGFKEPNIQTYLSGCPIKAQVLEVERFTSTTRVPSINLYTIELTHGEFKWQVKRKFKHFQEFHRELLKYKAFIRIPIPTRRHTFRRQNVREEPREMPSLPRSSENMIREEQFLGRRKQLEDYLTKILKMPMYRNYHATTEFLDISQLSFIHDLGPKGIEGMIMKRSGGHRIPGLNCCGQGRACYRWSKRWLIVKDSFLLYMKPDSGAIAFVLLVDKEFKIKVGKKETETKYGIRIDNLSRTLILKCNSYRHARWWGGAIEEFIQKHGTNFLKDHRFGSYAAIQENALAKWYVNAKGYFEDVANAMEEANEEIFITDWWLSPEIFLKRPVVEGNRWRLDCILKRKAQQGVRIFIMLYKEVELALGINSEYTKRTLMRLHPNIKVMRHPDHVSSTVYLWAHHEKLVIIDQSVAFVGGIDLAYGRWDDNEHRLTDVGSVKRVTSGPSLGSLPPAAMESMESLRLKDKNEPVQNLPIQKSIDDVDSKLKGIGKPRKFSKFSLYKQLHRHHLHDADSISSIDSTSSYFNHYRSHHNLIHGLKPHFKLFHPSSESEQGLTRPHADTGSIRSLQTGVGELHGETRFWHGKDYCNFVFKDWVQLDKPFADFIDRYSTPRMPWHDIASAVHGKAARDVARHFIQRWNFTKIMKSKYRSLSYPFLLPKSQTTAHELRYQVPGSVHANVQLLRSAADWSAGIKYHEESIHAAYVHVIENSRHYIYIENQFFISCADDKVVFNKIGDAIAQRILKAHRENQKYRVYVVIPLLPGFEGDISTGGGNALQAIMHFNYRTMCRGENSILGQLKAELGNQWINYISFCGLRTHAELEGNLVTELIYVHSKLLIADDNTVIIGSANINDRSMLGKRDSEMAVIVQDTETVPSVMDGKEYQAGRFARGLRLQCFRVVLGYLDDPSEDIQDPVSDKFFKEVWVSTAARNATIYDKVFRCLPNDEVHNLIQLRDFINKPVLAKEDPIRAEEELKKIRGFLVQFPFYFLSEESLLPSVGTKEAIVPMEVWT
Chain of Phospholipase D1 (Homo sapiens) (Q13393 whole entry, looked up): as above

| SMILES | remaining activity |
| --- | --- |
| O=C(NCCN1CCC2(CC1)C(=O)NCN2c1cccc(F)c1)C(c1ccccc1)c1ccccc1 | 94.7% (inactive) |
| O=C(NCCN1CCC2(CC1)C(=O)NCN2c1ccccc1)c1cc(=O)c2cc(Br)ccc2o1 | 110% (inactive) |
| O=C(c1c(F)cccc1F)N(CCN1CCC2(CC1)C(=O)NCN2c1cccc(F)c1)C(=O)c1c(F)cccc1F | 97.9% (inactive) |
| O=C(NCCN1CCC2(CC1)C(=O)NCN2c1ccccc1)c1ncccc1F | 110% (inactive) |
| O=C(NCCN1CCC2(CC1)C(=O)NCN2c1ccc(Br)cc1)c1cc2cc(F)ccc2[nH]1 | 55.7% (inactive) |
| O=C1NCN(c2ccccc2)C12CCN(CCN1CCCC1)CC2 | 116% (inactive) |
| C[C@@H](CN1CCC2(CC1)C(=O)NCN2c1ccc(F)c(F)c1)NC(=O)c1cc2ccccc2[nH]1 | 0% (active) |
| COc1ccc(CC(=O)NCCN2CCC3(CC2)C(=O)NCN3c2cccc(F)c2)cc1OC | 108% (inactive) and 107% (inactive) |
| O=C(NCCN1CCC2(CC1)C(=O)N(Cc1ccccc1)c1ccccc12)c1ccc2ccccc2c1 | 98.9% (inactive) |
| C[C@H](CN1CCC2(CC1)C(=O)NCN2c1ccccc1)NC(=O)c1cc2cc(F)ccc2[nH]1 | 2.46% (active) |
| O=C(c1ccc(F)c(F)c1)N(CCN1CCC2(CC1)C(=O)NCN2c1cccc(F)c1)C(=O)c1ccc(F)c(F)c1 | 101% (inactive) |
| O=C(N[C@@H](Cc1ccccc1)CN1CCC2(CC1)C(=O)NCN2c1ccccc1)c1ccc(F)c(F)c1 | 75.5% (inactive) |
| C[C@@H](CN1CCC2(CC1)C(=O)NCN2c1ccc(F)c(F)c1)NC(=O)c1ccc2ccccc2c1 | 25.7% (active) |
| O=C(NCCN1CCC2(CC1)C(=O)NCN2c1cccc(F)c1)c1ccc(OC(F)(F)F)cc1 | 96.9% (inactive) |
| O=C(c1cnc2ccccc2c1)N1CCCC1CN1CCC(n2c(=O)[nH]c3ccccc32)CC1 (stereo not given) | 122% (inactive) |
| O=C(NCCN1CCC2(CC1)C(=O)NCN2c1ccccc1)c1cnco1 | 98% (inactive) |
| Nc1ccc(C(=O)NCCN2CCC3(CC2)C(=O)NCN3c2ccccc2)cc1OC(F)(F)F | 91.5% (inactive) |
| O=C(NCCN1CCC2(CC1)C(=O)NCN2c1ccccc1)c1cnc2ccccc2c1 | 130% (inactive) |

| SMILES | remaining activity |
| --- | --- |
| O=C(NCCN1CCC2(CC1)C(=O)NCN2c1ccc(Cl)cc1)c1ccc(F)cc1 | 123% (inactive) |
| O=C(NCCN1CCC2(CC1)C(=O)NCN2c1cccc(Cl)c1)c1ccc2ccccc2c1 | 57.3% (inactive) |
| O=C(NCCN1CCC2(CC1)C(=O)NCN2c1ccccc1)c1ccnnc1 | 104% (inactive) |
| O=C(NCCN1CCC2(CC1)C(=O)NCN2c1ccc(F)cc1)c1cc2ccccc2[nH]1 | 32.3% (active) |
| O=C(NCCN1CCC2(CC1)C(=O)NCN2c1ccc(Cl)cc1)c1cc2ccccc2[nH]1 | 61.5% (inactive) |
| O=C(CCN1CCC2(CC1)C(=O)NCN2c1ccccc1)Nc1ccc(F)cc1 | 125% (inactive) |
| O=C(c1cnc2ccccc2c1)N1CC(N2CCC(n3c(=O)[nH]c4cc(Br)ccc43)CC2)C1 | 81.6% (inactive) |
| COc1cccc(C(=O)NCCN2CCC3(CC2)C(=O)NCN3c2ccccc2)n1 | 137% (inactive) |
| O=C(NCCN1CCC2(CC1)C(=O)NCN2c1ccccc1)C1C[C@H]1c1ccccc1 (stereo not given in full) | 138% (inactive) |
| O=C(NCCN1CCC2(CC1)C(=O)NCN2c1ccc(F)cc1)c1cc2cc(F)ccc2[nH]1 | 48.1% (active) |
| O=C(NCCN1CCC2(CC1)C(=O)NCN2c1cccc(F)c1)c1cc2cc(F)ccc2[nH]1 | 44% (active) |
| COc1cc(OC)cc(C(=O)NCCN2CCC3(CC2)C(=O)NCN3c2cccc(F)c2)c1 | 97% (inactive) |
| O=C(c1cnc2ccccc2c1)N1CC(N2CCC(n3c(=O)[nH]c4ccccc43)CC2)C1 | 119% (inactive) |
| O=C(NCCN1CCC2(CC1)C(=O)NCN2c1ccccc1)c1cscn1 | 92.4% (inactive) |
| O=C(NCCN1CCC2(CC1)C(=O)NCN2c1cccc(Cl)c1)c1ccc(F)cc1 | 79.6% (inactive) |
| O=C(NCCN1CCC2(CC1)C(=O)NCN2c1ccccc1)c1ncc(F)cc1F | 125% (inactive) |
| O=C(NCCN1CCC2(CC1)C(=O)NCN2c1ccccc1)c1cc(-c2ccccc2)no1 | 97.4% (inactive) |
